Bioassay records deposited in PubChem by National Center for Advancing Translational Sciences (NCATS).
HPGD block – qHTS Assay for Inhibitors of HPGD (15-Hydroxyprostaglandin Dehydrogenase) | 15-hydroxyprostaglandin dehydrogenase [NAD(+)] (Homo sapiens), P15428 | purified HPGD, NADH fluorescence kinetic, PGE2 substrate | Potency, µM, for the others: at the top dose activity change, negative = inhibition, most hits filed as inhibitors | 4.3% of 150,000 active; note: potency is the fitted concentration of half-maximal effect; % is set by controls: 0 for no effect and ±100 for the full control effect
Target sequence (P15428 whole entry, looked up): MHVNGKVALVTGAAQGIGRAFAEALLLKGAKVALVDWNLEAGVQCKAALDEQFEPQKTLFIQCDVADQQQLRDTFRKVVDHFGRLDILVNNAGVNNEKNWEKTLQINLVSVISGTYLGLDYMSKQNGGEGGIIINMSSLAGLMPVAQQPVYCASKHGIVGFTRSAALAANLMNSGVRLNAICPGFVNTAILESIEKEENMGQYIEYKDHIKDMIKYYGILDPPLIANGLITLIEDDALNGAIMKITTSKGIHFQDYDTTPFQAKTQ
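NADH formation kinetics: reaction with 30 uM PGE2 and 1 mM NAD+ (final), 20 nM enzyme, Tris-HCl pH 8 with Tween 20, after 15 min compound preincubation at room temperature. Fluorescence change, last versus first of five reads.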
ALDH1A1 inh-1 – qHTS Assay for Inhibitors of Aldehyde Dehydrogenase 1 (ALDH1A1) | Aldehyde dehydrogenase 1A1 (Homo sapiens), P00352 | Purified ALDH1A1, NADH fluorescence, propionaldehyde substrate | Potency, µM (highest dose often 75.3 µM), inactives show at the top dose activity, negative = inhibition, actives largely listed as inhibitors | 7.3% of 220,000 active;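 note: potency is the fitted concentration of half-maximal effect; plate controls were no enzyme wells and a reference inhibitor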
12-hLO inh – qHTS Assay for Inhibitors of 12-hLO (12-human lipoxygenase). purified 12-hLO, xylenol orange hydroperoxide absorbance. Potency, µM (highest dose often 57.1 µM), for inactives: at the highest dose activity change, negative = inhibition, hits mostly inhibitors. 0.12% of 150,000 active; active = well fitted inhibition curve with a large enough effect; inconclusive = small, poorly fitted or top-dose-only effect; note: potency is the fitted concentration of half-maximal effect; % is set by controls: 0 for no effect and ±100 for the full control effect; nearly all actives have a fitted effect of over 55% in size
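150 nM 12hLO, 25 mM Hepes pH 7.0 + 0.01% Triton X-100; cpd preinc 15 min RT; 40 uM arachidonic acid, 30 min RT; Fe-XO 30 min; A573/A405 ratio as read-out.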
PNC inhibitor – High Content Assay for Compounds that inhibit the Assembly of the Perinucleolar Compartment | activity change (PNC), negative = inhibition, % at 10 µM | 3.1% of 140,000 active | PC3M PTB-GFP, PNC prevalence imaging, 16 h; stronger effect = lower value;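 active = readout at or below -70, meaning at least 70% loss of cells showing the perinucleolar compartment, a nuclear body marking cancer cells; inconclusive = readout between -30 and a set limit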;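 note: plate controls were DMSO wells for no effect and camptothecin positive control wells for full effect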
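PC3M cells stably expressing PTB-GFP, 750–1000 cells/well, treated 16 h at 37 °C with compound (23 nl of library stock), in duplicate. After paraformaldehyde fixation and Hoechst stain, imaged at 20x; PNC prevalence scored by image analysis.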
Lamin A splicing – qHTS Assay for Modulators of Lamin A Splicing; HeLa LMNA splicing GFP/RFP minigene ratio, 48 h; Potency, µM (series often up to 46.1 µM), for the others: at the top dose ratio change, negative = inhibition, usual class: inhibitors; 0.01% of 200,000 active; AID 1487, 2009; active = well fitted inhibition curve with a large enough effect in the signal ratio, with a control signal flat, not every such curve was filed as active; inconclusive = small, poorly fitted or top-dose-only effect, or effect the other way, or a change in a side signal; the % refers to the signal ratio; note: potency is the fitted concentration of half-maximal effect; % is set by controls: 0 for no effect and ±100 for the full control effect
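S3 HeLa cells stably expressing lamin A-EGFP splicing minigene plus DsRed2, 600 cells/well, 48 h compound exposure at 37C. Laser-scanning cytometry; analysed as GFP (500-530 nm)/RFP (575-640 nm) total intensity ratio; 0.5% DMSO vehicle.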
ALDH1A1 inh-2 – Inhibitors of Aldehyde Dehydrogenase 1 (ALDH1A1): Followup Confirmation and Counterscreen | shares compounds with ALDH1A1 inh-1 | purified ALDH1A1, NADH fluorescence, propionaldehyde/NAD+ | Potency, µM (doses to about 57.1 µM), without a hit: at the highest dose activity change, negative = inhibition, usual class: inhibitors | 90% of 90 active; calls by dose curve
* = called active by the depositor; ? = inconclusive; / = no result shown; [ ] = remark or other dose. An excerpt weighted towards active compounds, which were near 10% of everything screened. Unless noted, calls come from the whole dose curve; as a rule, active = well fitted inhibition curve with a large enough effect (not every such curve was filed as active); inconclusive = small, poorly fitted or top-dose-only effect, or another doubt; inactive = no such curve, though single readings can be large or run the other way.

SMILES	HPGD block	ALDH1A1 inh-1	12-hLO inh	PNC inhibitor	Lamin A splicing	ALDH1A1 inh-2
O=C(CC1(O)C(=O)N(Cc2ccccc2)c2ccccc21)c1ccncc1 (stereo not drawn)	-20%	0.071µM*	0%	6	4%	0.25µM*
COc1ccc(OC)c(-n2nnnc2SCC(=O)Nc2nc(C)c(C)s2)c1	-14%	?	0%	7	6%	1.8µM*
O=C(CCNc1ccc(Cc2ccncc2)cc1)c1cccc([N+](=O)[O-])c1	/	0.4µM*	/	/	?	0.5µM*
Cn1c(=O)n(CCc2ccccc2)c(=O)c2c1nc1n2CCN1c1ccc(Cl)cc1	/	/	/	/	12%[46 µM]	/
COc1ccc(-n2c(Cc3cccs3)nnc2SCC(=O)Nc2ccc3c(c2)OCCO3)cc1	-2%	2µM*	-3%	9	12%	0.56µM*
CCS(=O)(=O)N1CCC(C(=O)NCCC2=CCCCC2)CC1	-4%	?	2%	?	-4%	/
Cc1nn(C2CCS(=O)(=O)C2)c(Cl)c1/C=C/C(=O)OCC(=O)Nc1ccccc1OC(F)F (stereo not drawn)	-11%	7%	-3%	-19	-13%	/
CC1CCN(Cc2nc3c(c(=O)n(C)c(=O)n3C)n2CCCc2ccccc2)CC1	-4%	0.63µM*	-7%	-28	-8%	0.5µM*
COC(=O)c1cnn2c(C(F)(F)F)cc(-c3ccc(F)cc3)nc12	?	?	-6%	18	3%	/
O=C1C=CC(=O)C2=C1C1c3ccccc3C2c2ccccc21	1.1µM*	0.71µM*	?	/	/	0.56µM*
C[N+](C)(C)CCC(=O)c1cccc2ccccc12	14µM*	0.071µM*	-24%	/	?	0.035µM*
Cn1cc(C(=O)c2ccccc2)cc1-c1nc2ccccc2n1C	?	-14%	8%	-30	-13%	/
Cc1cccc(OCCCCc2c(C)n[nH]c2C)c1	/	7%	4%	14	?	/
CC(C)N(C(=O)CN1C(=O)C(=O)c2ccccc21)c1ccccc1	/	0.028µM*	/	/	4%[46 µM]	0.035µM*
Cc1ccc(N2CC(NC(=O)c3ccc(S(=O)(=O)N4CCOCC4)cc3)CC2=O)cc1C (stereo not drawn)	/	/	/	/	11%[46 µM]	/
Cc1ccc(S(=O)(=O)/C=C/C#N)cc1	/	0.056µM*	/	/	/	0.063µM*
O=C(CSc1nnnn1-c1ccccc1Cl)Nc1ccc2c(c1)OCCO2	-6%	0.22µM*	-8%	-15	?	0.25µM*
O=C(CN(CCc1ccccc1)C(=O)CNS(=O)(=O)c1ccccc1)NCc1ccco1	-8%	-13%	0%	?	6%	/
CCC(C)(C)C1CCc2nc3ccccc3c(C(=O)OC(C)C(=O)Nc3c(C)n(C)n(-c4ccccc4)c3=O)c2C1 (stereo not drawn)	-1%	-11%	3%	-8	?	/
COc1ccc(C(=O)CCNc2ccc3c(c2)OCCO3)cc1	/	0.32µM*	/	/	?	4µM*
Nc1c(C(=O)NCCC2=CCCCC2)sc2ccc(S(=O)(=O)N3CCCCC3)cc12	?	?	-6%	27	?	/
O=C(CCNc1ccccc1)c1ccc2c(c1)OCO2	-18%	0.89µM*	-5%	-1	?	2.2µM*
COc1ccccc1CN(Cc1nc2ccccc2c(=O)[nH]1)C(=O)Nc1ccc(C)cc1	-16%	-9%	-6%	-15	-3%	/
CO/N=C(\C(=O)NC1C(=O)N2C(C(=O)OCOC(=O)C(C)(C)C)=C(/C=C\c3scnc3C)CSC12)c1csc(N)n1 (stereo not drawn)	?	0.35µM*	-5%	/	/	0.79µM*
COCCN(C(=O)Cc1cccs1)C(C(=O)NCc1ccc(OC)cc1)c1ccc(C(C)C)cc1 (stereo not drawn)	-23%	0.28µM*	-2%	32	-9%	0.25µM*
Cc1ccc(C)c(S(=O)(=O)NCC(c2ccco2)S(=O)(=O)c2ccc(F)cc2)c1 (stereo not drawn)	/	/	/	/	-5%[46 µM]	/
O=S(=O)(NC1CCCCC1Nc1ccccc1)c1ccccc1 (stereo not drawn)	3%	?	2%	?	-7%	/
